PubChem BioAssay
Note: test concentration not given here.

Assay: compound effects on differentiated 3T3-L1 adipocyte viability – cell-based, 3T3-L1 adipocytes, calcein-AM fluorescence, 48 h, basal, profiling panel (AID 1163)
Conditions: 3T3-L1 adipocytes viability, higher = more signal
With `NC(=O)N1C(=O)C2C(C1=O)C1C=C(CCCO)C2C(C2CC2)N1Cc1sc2ccccc2c1Cl` (stereo unspecified) the z-score was 0.66.
`CCOC(=O)C1=CCC(c2cc3ccccc3[nH]2)N(CCN2CC(C(=O)OCC)=CCC2c2cc3ccccc3[nH]2)C1` (stereo unspecified) gave a z-score of 0.552.
In the case of `COCC(=C=CC[C@H](O)c1ccccc1OCCO)C[C@H](O)COCc1ccccc1`, the z-score is reported as 0.152.
For `COc1ccc([Si](C)(C)[C@@H]2[C@@H](CC(=O)N3CCC[C@H]3CO)O[C@]3(C(=O)N(Cc4ccc(N5CCOC5=O)cc4)c4ccccc43)[C@H]2C)cc1`, the z-score was 1.05.
For `C=C(CCCC)C(=O)CC[C@H](OC(=O)c1ccccc1-c1ccccc1C(=O)O)c1ccc(OCCO)cc1`, the z-score was 0.251.
For `COC(=O)[C@@]1(Cc2ccc(F)cc2)[C@H]2c3cc(C(=O)N4CCCC4)n(Cc4ccccn4)c3C[C@H]2CN1C(=O)c1ccccc1`, the z-score was -0.0559.
Work on `O=C1NC(=O)C2C1C=CC(C(O)c1ccc([N+](=O)[O-])cc1)N2Nc1ccccn1` (stereo unspecified) yielded a z-score of -0.379.
`CCCC#C[Si](O[C@H](CC)c1cn(Cc2ccccc2)nn1)(C(C)C)C(C)C` gave a z-score of -0.782.
`COCCCNC(=O)[C@@]1(CCC(=O)OC(C)(C)C)COC(c2ccc(OCCCO)cc2)=N1` gave a z-score of 0.129.
`C=C(CCCC)/C(=C/C[C@H](OC(C)=O)c1cccc(OCCO)c1)c1cnc2ccccc2c1` gave a z-score of 1.16.
With `CN(C)C(=O)[C@]1(Cc2ccccc2)N=C(c2ccc(OCCCO)cc2)O[C@@H]1c1ccccc1CN=[N+]=[N-]` the z-score was 0.412.
For `Cc1ccc(S[C@]2(C(=O)NCc3ccccc3)CC(=O)N(Cc3ccccc3C(F)(F)F)[C@@H]2c2ccc(CO)cc2)cc1`, the z-score was 0.269.
With `CCCN1C(=O)[C@]2(CCC(=O)OC(C)(C)C)N=C(c3ccc(OCCCO)cc3)O[C@@H]2c2ccccc21` the z-score was 0.92.
For `C[N+](C)(C)CCCC[C@@H]1NC(=O)[C@H]2C[C@@H](C(=O)NCCCCCNC(=O)CS)[C@@H](c3cccc(OCCO)c3)N2C1=O`, the z-score was 0.571.
`CO[C@H]1O[C@H](CO)[C@@H](OC(=O)Nc2ccccc2-c2ccccc2)[C@H](OC(=O)Nc2ccccc2)[C@H]1OC(=O)Nc1ccccc1` showed a z-score of 1.29.
Molecule `CC(C)=C1C(=O)C(c2ccccc2)=C2CN3C(=O)N(CCc4ccccc4)C(=O)[C@]3(C)[C@H]21` has a z-score of -0.342.
Work on `C[C@]1(C(=O)O)c2ccccc2C(=O)N(Cc2cc(F)cc(C(F)(F)F)c2)[C@H]1c1ccc(CO)cc1` yielded a z-score of 0.658.
Molecule `CN(C)CCCNC(=O)[C@@]1(Cc2ccccc2I)c2ccccc2C(=O)N(C2CCCCC2)[C@H]1c1ccc(CO)cc1` has a z-score of -0.546.
In the case of `C#CCN1[C@@H](Cc2ccccc2)C(=O)O[C@H](Cc2ccccc2)[C@@H]1/C=C/C1CC1`, the z-score is reported as -0.488.
Work on `CCCc1cc2c(n1CCc1ccc(Cl)cc1)C(C)C1CN(C(=O)c3ccccc3)C(C)(C(=O)OC)C21` (stereo unspecified) yielded a z-score of 1.33.
In the case of `CN1C(=O)[C@@H]2[C@@H](CC(COc3ccccc3)=C3[C@@H](CCc4ccccc4)OB(O)C[C@@H]32)C1=O`, the z-score is reported as -0.477.
`CC(C)(C)OC(=O)CC[C@]1(C(=O)NCC(O)CO)N=C(c2ccc(OCCCO)cc2)O[C@H]1c1ccccc1N=[N+]=[N-]` (stereo partly specified) showed a z-score of 0.809.
For `COc1ccc([Si](C)(C)[C@H]2[C@H](CC(=O)N3CCC[C@H]3CO)O[C@@]3(C(=O)N(Cc4ccc(N5CCCCC5=O)cc4)c4ccccc43)[C@@H]2C)cc1`, the z-score was 0.954.
`C=CCOC(=O)[C@H]1[C@@H]2C(=O)O[C@@H](c3ccccc3)[C@@H](c3ccccc3)N2[C@@H](c2ccc(OCCOC(=O)[C@@H]3C[C@@H]4C(=O)N[C@@H](CCCC[N+](C)(C)C)C(=O)N4[C@@H]3c3ccc(O)cc3)cc2)[C@]12C(=O)Nc1ccc(I)cc12` gave a z-score of -0.169.
`O=C(NCc1ccc(F)cc1)[C@H]1C[C@H]2C(=O)N3CCC[C@H]3C(=O)N2[C@H]1c1ccc(O)cc1` showed a z-score of 0.625.

Assay: compound effects on hepatocellular carcinoma cell viability – HepG2, calcein-AM fluorescence, 48 h, basal, profiling panel (AID 1164)
Conditions: higher = more signal
Work on `COC(=O)[C@@]1(Cc2ccc(F)cc2)[C@H]2c3cc(C(=O)N(C)C)n(CCc4ccc(O)c(O)c4)c3C[C@H]2CN1C(=O)c1ccccc1` yielded a z-score of 0.193.
With `CCOC(=O)C1=CC[C@@H](c2ccc(OC)cc2)N(S(=O)(=O)c2ccc(C)cc2)[C@H]1c1ccc(C)cc1` the z-score was 0.65.
Molecule `[N-]=[N+]=NCc1ccccc1[C@@H]1OC(c2ccc(OCCCO)cc2)=N[C@]1(Cc1ccccc1N=[N+]=[N-])C(=O)O` has a z-score of -0.567.
For `COC(=O)[C@@]1(Cc2ccccc2)[C@H]2c3cc(C(=O)N(C)C)n(CCSC(=N)N)c3C[C@H]2CN1C(=O)c1ccccc1`, the z-score was -1.11.
`Cc1ccc(S[C@]2(C(=O)NC(C)C)CC(=O)N(C3CCCCC3)[C@@H]2c2ccc(CO)cc2I)cc1` showed a z-score of -0.938.
In the case of `COC(=O)C(CC#Cc1ccc2c(c1)[C@]1(C(=O)N2)[C@H](C(=O)N2CCc3cc(OC)c(OC)cc3C2)[C@H]2C(=O)O[C@H](c3ccccc3)[C@H](c3ccccc3)N2[C@@H]1c1ccccc1OCCO)C(=O)OC`, the z-score is reported as 0.43.
With `C=CC[C@@]12N=C(c3ccc(OCCCO)cc3)O[C@@H]1c1ccccc1N(CCC)C2=O` the z-score was -1.16.
`CCC(CC)C(O)C1C=CC2C(=O)N(c3ccccc3)C(=O)C2N1Nc1ccccc1F` (stereo unspecified) gave a z-score of 1.09.
In the case of `C=C(COC)/C(=C/C[C@H](OC(C)=O)c1ccccc1OCCO)c1cc(C(=O)OC)ccc1OC`, the z-score is reported as -0.63.
Work on `CN(C)CCCC[C@@H]1NC(=O)[C@@H]2C[C@H](C(=O)NCCCCCN)[C@H](c3cccc(OCCO)c3)N2C1=O` yielded a z-score of 1.44.
With `COC(=O)C[C@H]1O[C@@]2(C[C@@H]1[Si](C)(C)C)C(=O)N(C)c1ccccc12` the z-score was 0.606.
`NC(=O)N1C(=O)C2C(C1=O)C1C=C(CCCO)C2C(C2CC2)N1Cc1sc2ccccc2c1Cl` (stereo unspecified) showed a z-score of 0.839.
`CCOC(=O)C1=CCC(c2cc3ccccc3[nH]2)N(CCN2CC(C(=O)OCC)=CCC2c2cc3ccccc3[nH]2)C1` (stereo unspecified) gave a z-score of 0.105.
With `COCC(=C=CC[C@H](O)c1ccccc1OCCO)C[C@H](O)COCc1ccccc1` the z-score was 0.024.
With `COc1ccc([Si](C)(C)[C@@H]2[C@@H](CC(=O)N3CCC[C@H]3CO)O[C@]3(C(=O)N(Cc4ccc(N5CCOC5=O)cc4)c4ccccc43)[C@H]2C)cc1` the z-score was -2.21.
`C=C(CCCC)C(=O)CC[C@H](OC(=O)c1ccccc1-c1ccccc1C(=O)O)c1ccc(OCCO)cc1` showed a z-score of -0.549.
Work on `COC(=O)[C@@]1(Cc2ccc(F)cc2)[C@H]2c3cc(C(=O)N4CCCC4)n(Cc4ccccn4)c3C[C@H]2CN1C(=O)c1ccccc1` yielded a z-score of -0.347.
`O=C1NC(=O)C2C1C=CC(C(O)c1ccc([N+](=O)[O-])cc1)N2Nc1ccccn1` (stereo unspecified) gave a z-score of -0.357.
With `CCCC#C[Si](O[C@H](CC)c1cn(Cc2ccccc2)nn1)(C(C)C)C(C)C` the z-score was 0.709.
With `COCCCNC(=O)[C@@]1(CCC(=O)OC(C)(C)C)COC(c2ccc(OCCCO)cc2)=N1` the z-score was -0.642.
In the case of `C=C(CCCC)/C(=C/C[C@H](OC(C)=O)c1cccc(OCCO)c1)c1cnc2ccccc2c1`, the z-score is reported as 0.301.
In the case of `CN(C)C(=O)[C@]1(Cc2ccccc2)N=C(c2ccc(OCCCO)cc2)O[C@@H]1c1ccccc1CN=[N+]=[N-]`, the z-score is reported as -0.0312.
In the case of `Cc1ccc(S[C@]2(C(=O)NCc3ccccc3)CC(=O)N(Cc3ccccc3C(F)(F)F)[C@@H]2c2ccc(CO)cc2)cc1`, the z-score is reported as 1.73.
In the case of `CCCN1C(=O)[C@]2(CCC(=O)OC(C)(C)C)N=C(c3ccc(OCCCO)cc3)O[C@@H]2c2ccccc21`, the z-score is reported as -1.49.
`C[N+](C)(C)CCCC[C@@H]1NC(=O)[C@H]2C[C@@H](C(=O)NCCCCCNC(=O)CS)[C@@H](c3cccc(OCCO)c3)N2C1=O` showed a z-score of -0.953.
Work on `CO[C@H]1O[C@H](CO)[C@@H](OC(=O)Nc2ccccc2-c2ccccc2)[C@H](OC(=O)Nc2ccccc2)[C@H]1OC(=O)Nc1ccccc1` yielded a z-score of -1.74.
Work on `CC(C)=C1C(=O)C(c2ccccc2)=C2CN3C(=O)N(CCc4ccccc4)C(=O)[C@]3(C)[C@H]21` yielded a z-score of 0.302.
`C[C@]1(C(=O)O)c2ccccc2C(=O)N(Cc2cc(F)cc(C(F)(F)F)c2)[C@H]1c1ccc(CO)cc1` gave a z-score of -0.577.
`CN(C)CCCNC(=O)[C@@]1(Cc2ccccc2I)c2ccccc2C(=O)N(C2CCCCC2)[C@H]1c1ccc(CO)cc1` showed a z-score of -5.11.
Molecule `C#CCN1[C@@H](Cc2ccccc2)C(=O)O[C@H](Cc2ccccc2)[C@@H]1/C=C/C1CC1` has a z-score of 0.196.
Molecule `CCCc1cc2c(n1CCc1ccc(Cl)cc1)C(C)C1CN(C(=O)c3ccccc3)C(C)(C(=O)OC)C21` (stereo unspecified) has a z-score of -0.534.
With `CN1C(=O)[C@@H]2[C@@H](CC(COc3ccccc3)=C3[C@@H](CCc4ccccc4)OB(O)C[C@@H]32)C1=O` the z-score was -1.14.
Molecule `CC(C)(C)OC(=O)CC[C@]1(C(=O)NCC(O)CO)N=C(c2ccc(OCCCO)cc2)O[C@H]1c1ccccc1N=[N+]=[N-]` (stereo partly specified) has a z-score of 0.324.
`COc1ccc([Si](C)(C)[C@H]2[C@H](CC(=O)N3CCC[C@H]3CO)O[C@@]3(C(=O)N(Cc4ccc(N5CCCCC5=O)cc4)c4ccccc43)[C@@H]2C)cc1` showed a z-score of -0.531.
`C=CCOC(=O)[C@H]1[C@@H]2C(=O)O[C@@H](c3ccccc3)[C@@H](c3ccccc3)N2[C@@H](c2ccc(OCCOC(=O)[C@@H]3C[C@@H]4C(=O)N[C@@H](CCCC[N+](C)(C)C)C(=O)N4[C@@H]3c3ccc(O)cc3)cc2)[C@]12C(=O)Nc1ccc(I)cc12` showed a z-score of -0.457.
With `O=C(NCc1ccc(F)cc1)[C@H]1C[C@H]2C(=O)N3CCC[C@H]3C(=O)N2[C@H]1c1ccc(O)cc1` the z-score was -0.647.
